Values without a mark were called inactive. Results filed as inconclusive are left out. Where a call stands in place of a potency, no number is given. Active and inactive are the calls of the source. The call rests on the fitted dose curve; in most records, active means well fitted curve in the direction sought with a large enough effect; inconclusive means small, poorly fitted or top-dose-only effect, or another doubt; inactive means no such curve, though single readings can be large; an effect the other way counts as inactive or inconclusive. Residues, ends and D or L forms follow the SMILES beside them. *: point of attachment. Cbz = O=C(OCc1ccccc1)*
Experiments:
[1] = molecular target: Single-stranded DNA cytosine deaminase (Homo sapiens) (UniProt Q9GZX7); test: Validation qHTS assay for inhibitors of Activation Induced Cytidine Deaminase (AID): AID signal (AID 1347429)
Summary of the method: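 FRET deamination assay: 1 uM AID (4/3x stock) with UDG, compound up to 114 uM, then 250 nM DJC20/DJC23 substrate (4x stock) for 4 hr at room temperature. NaOH added, 30 min; fluorescence read 540/590 nm.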

[2] = Primary qHTS for inhibitors of La Crosse Virus (LACV) - induced cell death in SH-SY5Y cells (AID 1508616);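 further: top concentration of the series differs between compounds; higher means more rescue of cells from virus-induced death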
Summary of the method: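 SH-SY5Y cells (6000/well) plated 24 h, then given compounds by pin transfer and LACV at 0.01 MOI for 6 days at 37C. Viability measured by ATPLite luminescence, normalized to infected DMSO and uninfected DMSO.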

[3] = molecular target: Calcium and integrin-binding protein 1 (Homo sapiens) (UniProt Q99828); test: Validation qHTS for Identification of Calcium Integrin Binding protein 1 (CIB1) Competitor (AID 1508618)
Summary of the method: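 In this qHTS validation, the LOPAC set (up to 114 uM) was tested for blocking CIB1 binding to a fluorescein-tagged alphaIIb peptide, with FP detection at 480/540 nm.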

[4] = Primary qHTS for small molecule stabilizers of the endoplasmic reticulum resident proteome: Secreted ER Calcium Modulated Protein (SERCaMP) assay (AID 1508630)
Summary of the method: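 GLuc-SERCaMP-expressing SH-SY5Y cells, pretreated 16 h with compound, are challenged with thapsigargin to empty ER calcium stores; after 4 h, coelenterazine is added directly to the medium and luminescence is imaged.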

Papain (Carica papaya) = Papain (Carica papaya) (UniProt P00784); test: Primary qHTS assay for inhibitors of the protease papain (AID 1645873);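 further: papain turnover of Z-FR-AMC read as the AMC fluorescence gain over 10 min; series mostly up to about 50 µM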
[5] = Confirmatory qHTS for small molecule stabilizers of the endoplasmic reticulum resident proteome: Secreted ER Calcium Modulated Protein (SERCaMP) assay (AID 1508628); further: potency means the concentration at half of the fitted maximal effect; nearly all actives have a fitted effect of over 40% in size
Summary of the method: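 SH-SY5Y cells stably expressing GLuc-SERCaMP, treated 16 h with compound (primary 1.53, 7.67, 38.3 uM; confirmation 11 concentrations, up to 76.6 uM), then 100 nM thapsigargin for 4 h. Secreted Gaussia luciferase in medium read by coelenterazine luminescence.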

[6] = Counterscreen qHTS for small molecule stabilizers of the endoplasmic reticulum resident proteome: GLuc-NoTag assay (AID 1508627);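 further: SH-SY5Y cells given compound then 100 nM thapsigargin to empty ER calcium; series mostly up to about 76 µM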
Summary of the method: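 SH-SY5Y cells stably expressing constitutively secreted GLuc (no SERCaMP tag) were pre-incubated 5 h, treated with compound for 19 h, then 100 nM thapsigargin for 4 h at 37C; medium GLuc read by coelenterazine luminescence.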

[7] = Cell Viability qHTS for small molecule stabilizers of the endoplasmic reticulum resident proteome (AID 1508629); details: cell viability counter-screen, 100 nM thapsigargin for final 4 h;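 further: human SH-SY5Y neuroblastoma cells carrying the GLuc-SERCaMP reporter; compound exposure about 46 h in total before the viability read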

Chain of Papain (Carica papaya) (P00784 whole entry, looked up): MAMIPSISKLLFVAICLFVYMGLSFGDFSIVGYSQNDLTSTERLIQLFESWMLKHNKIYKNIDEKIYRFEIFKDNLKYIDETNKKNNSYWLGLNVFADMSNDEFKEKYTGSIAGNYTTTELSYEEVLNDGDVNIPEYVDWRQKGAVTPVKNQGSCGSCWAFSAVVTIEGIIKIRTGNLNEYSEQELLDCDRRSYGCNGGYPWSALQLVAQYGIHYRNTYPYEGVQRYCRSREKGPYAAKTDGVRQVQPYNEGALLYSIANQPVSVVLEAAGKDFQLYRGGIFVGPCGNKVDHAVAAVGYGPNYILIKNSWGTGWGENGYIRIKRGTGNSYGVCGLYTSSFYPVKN
Chain of Calcium and integrin-binding protein 1 (Homo sapiens) (Q99828 whole entry, looked up): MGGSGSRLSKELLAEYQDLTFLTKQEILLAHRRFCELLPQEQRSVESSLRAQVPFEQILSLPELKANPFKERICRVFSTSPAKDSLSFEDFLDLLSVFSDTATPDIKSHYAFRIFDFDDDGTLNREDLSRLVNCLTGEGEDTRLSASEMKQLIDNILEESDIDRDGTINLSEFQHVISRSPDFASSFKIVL
Chain of Single-stranded DNA cytosine deaminase (Homo sapiens) (Q9GZX7 whole entry, looked up): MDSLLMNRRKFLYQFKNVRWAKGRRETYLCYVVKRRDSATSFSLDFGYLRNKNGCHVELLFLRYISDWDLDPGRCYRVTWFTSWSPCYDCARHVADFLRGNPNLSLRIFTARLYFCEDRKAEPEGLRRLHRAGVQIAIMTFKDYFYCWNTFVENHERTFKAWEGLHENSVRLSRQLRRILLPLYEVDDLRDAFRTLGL

**Q.** With `NS(=O)(=O)c1cccc2c1c([N+](=O)[O-])cc1nc(O)c(O)nc12` as the compound, how does the Potency [1] read?
**A.** inactive

**Q.** What about the Potency [2] of the same compound?
**A.** inactive

**Q.** For `CCCC(=O)NCCc1c2n(c3ccc(OC)cc13)CCCc1ccccc1-2`, which Potency [1] is on record?
**A.** inactive

**Q.** What about the Potency [2] of the same compound?
**A.** inactive

**Q.** And the Potency [3]?
**A.** inactive

**Q.** Which results are given for `Cc1nc(N=Nc2cc(S(=O)(=O)O)c3cc([N+](=O)[O-])cc(S(=O)(=O)O)c3c2)c(COP(=O)(O)O)c(C=O)c1O`?
**A.** Potency [1]: inactive; Potency [2]: inactive

**Q.** Which Potency [1] does the source give for `Cc1ccc2c(c1)C(N1CCN(C)CC1)=Nc1cccnc1N2` here?
**A.** inactive

**Q.** And the Potency [2]?
**A.** inactive

**Q.** And the Potency [3]?
**A.** inactive

**Q.** Which results are given for `N=C(N)SCCc1cnc[nH]1`?
**A.** Potency [1]: inactive; Potency [2]: inactive; Potency [3]: inactive; Potency [4]: inactive; Potency (Papain (Carica papaya)): inactive

**Q.** For `CC(C)[C@H](NC(=O)OCc1ccccc1)C(=O)N[C@H](C=O)Cc1ccccc1` (Cbz-Val-Phe-aldehyde), which Potency [1] is on record?
**A.** inactive

**Q.** What about the Potency [2] of the same compound?
**A.** inactive

**Q.** What about the Potency [3] of the same compound?
**A.** inactive

**Q.** Which results are given for `CCCCOC(=O)NS(=O)(=O)c1sc(CC(C)C)cc1-c1ccc(Cn2c(CC)nc3c(C)cc(C)nc32)cc1`?
**A.** Potency [1]: inactive; Potency [2]: inactive; Potency [3]: inactive; Potency [5]: 15.8 µM (active); Potency (Papain (Carica papaya)): inactive

**Q.** With `CC(C)(C)NCC(O)COc1cccc2[nH]c(=O)[nH]c12` (configuration not stated) as the compound, how does the Potency [1] read?
**A.** inactive

**Q.** And the Potency [2]?
**A.** inactive

**Q.** And the Potency [3]?
**A.** inactive

**Q.** What about the Potency [4] of the same compound?
**A.** inactive

**Q.** And the Potency (Papain (Carica papaya))?
**A.** inactive

**Q.** With `CCCCCC(O)CCCC(=O)O` (configuration not stated) as the compound, how does the Potency [1] read?
**A.** inactive

**Q.** What about the Potency [2] of the same compound?
**A.** inactive

**Q.** What about the Potency [3] of the same compound?
**A.** inactive

**Q.** And the Potency [4]?
**A.** inactive

**Q.** What about the Potency (Papain (Carica papaya)) of the same compound?
**A.** inactive

**Q.** For `Cc1ccccc1/C=C/C1=NCCN1`, which Potency [1] is on record?
**A.** inactive

**Q.** What about the Potency [2] of the same compound?
**A.** inactive

**Q.** What about the Potency [3] of the same compound?
**A.** inactive

**Q.** And the Potency [5]?
**A.** 11.2 µM (active)

**Q.** What about the Potency (Papain (Carica papaya)) of the same compound?
**A.** inactive

**Q.** For `C=CC1(C)CC(=O)C2(O)C(C)(O1)C(OC(C)=O)C(O)C1C(C)(C)CCC(O)C12C` (configuration not stated), which Potency [1] is on record?
**A.** inactive

**Q.** What about the Potency [2] of the same compound?
**A.** inactive

**Q.** And the Potency [3]?
**A.** inactive

**Q.** What about the Potency [4] of the same compound?
**A.** inactive

**Q.** What does the source list for `Nc1ccc(-c2ccc3ccccc3n2)cc1`?
**A.** Potency [1]: inactive; Potency [2]: inactive; Potency [3]: inactive; Potency [6]: inactive; max response [7]: -7.29%

From PubChem BioAssay (NCATS)
